# Measurements as given in PubChem BioAssay (NCATS).
# “And” between values parts separate entries of the source, which are not always exact repeats. Equal entries are not always repeated. Results filed as inconclusive are left out. The source made the active and inactive calls. Unless noted, the call rests on the fitted dose curve; in most records, active means well fitted curve in the direction sought with a large enough effect; inconclusive means small, poorly fitted or top-dose-only effect, or another doubt; inactive means no such curve, though single readings can be large; an effect the other way counts as inactive or inconclusive.
# Columns and labels:
# [1] = P-glycoprotein substrates identified in KB-8-5-11 adenocarcinoma cell line, qHTS therapeutic library screen (AID 1346987); further: nearly all actives have a fitted effect of over 65% in size
# Procedure, shortened: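 Steps: plate 500 KB-8-5-11 cells/well in DMEM + 10% FCS (colchicine removed); pin compounds in dose-response; incubate 72 h, 37 degree C, 5% CO2; add CellTiter-Glo, 5 min; read luminescence.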
# [2] = Primary qHTS for inhibitors of nuclear receptor binding SET domain protein 2 (NSD2) in an isogenic RCH-ACV NSD2 p.E1099K mutant (9B) (AID 1645876); further: potency means the concentration at half of the fitted maximal effect; nearly all actives have a fitted effect of over 70% in size
# [3] = Primary qHTS for inhibitors of nuclear receptor binding SET domain protein 2 (NSD2) in an RCH-ACV wild type WT cells (2C) (AID 1645877); further: potency means the concentration at half of the fitted maximal effect; nearly all actives have a fitted effect of over 70% in size
# [4] = molecular target: Glutathione peroxidase 1 (Homo sapiens) (UniProt P07203); experiment: Primary qHTS Assay for Inhibitors of Recombinant Selenoprotein Glutathione Peroxidase 1 (GPX1) (AID 1845191); further: on the % scale 0 is the no-effect control and ±100 the full control effect; nearly all actives have a fitted effect of over 65% in size
# Chain of Glutathione peroxidase 1 (Homo sapiens) (P07203 whole entry, looked up): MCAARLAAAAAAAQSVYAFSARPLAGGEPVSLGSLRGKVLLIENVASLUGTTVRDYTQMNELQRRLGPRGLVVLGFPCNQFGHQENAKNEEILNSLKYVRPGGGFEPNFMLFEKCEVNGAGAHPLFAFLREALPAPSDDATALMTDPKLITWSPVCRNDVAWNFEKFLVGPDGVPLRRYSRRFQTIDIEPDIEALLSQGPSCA
# Procedure, shortened: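 10 nM GPX1 + cpd, 30 min RT; start w/ 1 mM GSH, 0.5 mM cumene hydroperoxide, 0.5 mM NADPH, 100 nM GR, 0.01% BSA; buffer 50 mM Tris-HCl pH 7.5, 2 mM EDTA, 150 mM NaCl; Fl 340/450, 0 & 15 min.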
# [5] = molecular target: Phospholipid hydroperoxide glutathione peroxidase GPX4 (Homo sapiens) (UniProt P36969); experiment: Primary qHTS Assay for Inhibitors of Recombinant Selenoprotein Glutathione Peroxidase 4 (GPX4) (AID 1845192); conditions: outcome: dose series up to 50 µM unless noted; further: series mostly up to about 50 µM; on the % scale 0 is the no-effect control and ±100 the full control effect; nearly all actives have a fitted effect of over 65% in size
# Chain of Phospholipid hydroperoxide glutathione peroxidase GPX4 (Homo sapiens) (P36969 whole entry, looked up): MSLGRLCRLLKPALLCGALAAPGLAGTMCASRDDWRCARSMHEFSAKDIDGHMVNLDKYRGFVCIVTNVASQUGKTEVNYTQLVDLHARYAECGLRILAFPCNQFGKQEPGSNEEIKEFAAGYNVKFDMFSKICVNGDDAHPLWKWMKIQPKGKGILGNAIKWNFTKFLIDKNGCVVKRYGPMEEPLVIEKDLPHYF
# Procedure, shortened: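 NADPH consumption, followed by fluorescence at 340/450 nm between 0 and 15 min, reports GPX4 activity via coupled glutathione reductase (100 nM). Enzyme 200 nM was pre-exposed to compound 30 min; 0.5 mM cumene hydroperoxide and 1 mM GSH served as substrates.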
# [6] = qHTS drug screen for cell cycle checkpoint inhibitors in PARPi-resistant BRCA-mutant ovarian cancer cell lines. (AID 1963452; calls by dose curve); conditions: PEO1/OlaR viability, CellTiter-Glo luminescence, 96 h, stronger effect = lower value
# Procedure, shortened: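 PEO1, PEO4 and PEO1/OlaR ovarian cancer cells, 600 per well, exposed 96 h at 37C to a dilution series. Viability read by CellTiter-Glo luminescence, normalized to DMSO and empty wells; activity summarized as Z-AUC.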
# [7] = molecular target: Atrial natriuretic peptide receptor 1 (Homo sapiens) (UniProt P16066); experiment: Natriuretic polypeptide receptor (hNpr1) antagonism - Pilot CMLD screen (AID 1347052; calls by dose curve;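 further: HEK293 cells with hNpr1 stimulated by hNppA peptide at 0.1 nM; cGMP level read as GloSensor luciferase luminescence after agonist stimulation; series mostly up to about 9.2 µM; on the % scale 0 is the no-effect control and ±100 the full control effect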)
# Chain of Atrial natriuretic peptide receptor 1 (Homo sapiens) (P16066 whole entry, looked up): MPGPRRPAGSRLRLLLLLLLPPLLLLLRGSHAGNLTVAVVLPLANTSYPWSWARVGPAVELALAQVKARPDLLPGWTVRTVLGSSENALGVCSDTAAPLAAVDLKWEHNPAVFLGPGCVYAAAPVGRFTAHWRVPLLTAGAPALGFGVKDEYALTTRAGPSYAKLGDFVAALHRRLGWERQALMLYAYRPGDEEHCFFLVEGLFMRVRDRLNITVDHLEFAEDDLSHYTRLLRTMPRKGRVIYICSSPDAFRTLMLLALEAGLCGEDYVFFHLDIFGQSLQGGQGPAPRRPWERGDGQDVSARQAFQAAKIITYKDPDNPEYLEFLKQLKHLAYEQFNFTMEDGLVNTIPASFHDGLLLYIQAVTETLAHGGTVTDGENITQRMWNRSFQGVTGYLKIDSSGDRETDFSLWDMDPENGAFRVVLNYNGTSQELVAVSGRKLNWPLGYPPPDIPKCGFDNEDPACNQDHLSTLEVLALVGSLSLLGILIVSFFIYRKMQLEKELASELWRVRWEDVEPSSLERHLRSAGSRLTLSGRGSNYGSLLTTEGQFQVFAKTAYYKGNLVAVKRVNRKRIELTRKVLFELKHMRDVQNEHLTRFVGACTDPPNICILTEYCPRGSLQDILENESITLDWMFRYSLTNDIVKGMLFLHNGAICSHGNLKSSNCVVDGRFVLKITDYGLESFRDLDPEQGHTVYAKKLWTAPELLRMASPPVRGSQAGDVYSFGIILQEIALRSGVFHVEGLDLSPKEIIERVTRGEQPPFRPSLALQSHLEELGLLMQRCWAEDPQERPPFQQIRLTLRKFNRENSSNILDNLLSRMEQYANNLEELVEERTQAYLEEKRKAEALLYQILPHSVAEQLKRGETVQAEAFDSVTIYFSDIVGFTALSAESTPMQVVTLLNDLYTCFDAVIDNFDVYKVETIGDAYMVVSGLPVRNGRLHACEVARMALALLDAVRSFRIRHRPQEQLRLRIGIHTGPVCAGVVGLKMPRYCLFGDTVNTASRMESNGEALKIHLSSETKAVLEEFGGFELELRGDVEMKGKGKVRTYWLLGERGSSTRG
Compound,Potency [1],Potency [2],Potency [3],Potency [4],Potency [5],Z-AUC [6],Z-AUC ([6]; measured here: PEO1 parental Z-AUC),Z-AUC ([6]; measured here: PEO4 Z-AUC),Potency [7]
CN1CCN(c2nc(C3=C(c4c[nH]c5ccccc45)C(=O)NC3=O)c3ccccc3n2)CC1,inactive,16.4 µM (active) and 16.6 µM (active),14.8 µM (active),inactive,inactive,1.37 (inactive),0.875,0.634,
C[C@@H]1C=CCC(=O)N[C@@H](c2ccc3ccccc3c2)[C@H](C)C=CCC(=O)N[C@@H]1c1ccc2ccccc2c1,,,,,,,,,inactive
